Bioassay records from PubChem BioAssay.
This is a sample that favours compounds with a hit; in the whole collection about 3.5% have one here.
Pf apPOL block: Pf-apPOL DNA polymerase inhibition; actives 0.25% (n = 210,000); inhibition, % at 10 µM; Recombinant Pf-apPOL, molecular beacon fluorescence, 1.5 h
mHTT-CaM PPI inh: disrupts binding of mutant huntingtin to calmodulin; actives 3.6% (n = 190,000); inhibition, % at 15 µM; P42858; AlphaScreen His-mHTT/GST-CaM binding, luminescence; AID 1671202
Large screens that a line does not name were inactive. No stated cut-off is given here; in the data, active means inhibition above about 50%; inactive means the rest.

CCOCCc1nnc(NC(=O)Nc2ccc(Cl)cc2)s1	none
Cc1nn(-c2ccc(C(=O)NCCc3c[nH]c4ccccc34)cc2)c2c1C(=O)CC(C)(C)C2	none
O=C(c1ccc(=O)[nH]n1)N1CCN(c2ccc(-c3ccccn3)nn2)CC1	mHTT-CaM PPI inh 100.0
CC(C)(C)c1ccc(Cn2c(N)nc3ccccc32)cc1	mHTT-CaM PPI inh 89
CCN1CCN(c2cc(-c3nc(-c4ccccc4)no3)c3ccccc3n2)CC1	mHTT-CaM PPI inh 65.7
COc1ccc(C(=O)Nc2nnc(C3CC(=O)N(c4ccccc4)C3)o2)cc1OC (stereo not given)	mHTT-CaM PPI inh 61
COc1ccccc1N1CCN(CCOc2ccc(Cl)cc2)CC1	none
CCN(CC)C(=O)c1cc2c(s1)CCC(C(=O)Nc1cc(F)cc(F)c1)C2 (stereo not given)	none
Cc1cc(O)c2c(c1)OC(=Cc1cccs1)C2=O	mHTT-CaM PPI inh 59
COc1ccc(N(CC(=O)Nc2ccc(F)cc2F)S(=O)(=O)c2ccccc2)c(OC)c1	none
CC(C)(C)c1nc(CN2CCCCC2)cc(CN2CCCCC2)c1O	none
O=C(NCc1ccco1)N1CCC2(CC1)Nc1cc(F)ccc1-n1cccc12	none
O=C1C(=O)N(c2cccnc2)C(c2ccccc2[N+](=O)[O-])C1=C(O)c1ccc(Cl)cc1 (stereo not given)	mHTT-CaM PPI inh 88
Cc1cccc(N=Cc2cc3c(cc2[N+](=O)[O-])OCO3)c1	mHTT-CaM PPI inh 86
O=C(CN1CC(c2nc(Cc3ccccc3)no2)C1)c1ccc(Cl)cc1	mHTT-CaM PPI inh 57
Cc1cccc(NC(c2ccccn2)c2ccc3ccc(C)nc3c2O)n1 (stereo not given)	mHTT-CaM PPI inh 99
CCN(CC)Cc1c(O)ccc2c1OC(=Cc1ccccc1C)C2=O	none
Clc1ccc(OCCN2CCOCC2)cc1	Pf apPOL block 82
COc1ccc(N2C(=O)c3ccc(Oc4ccc(N)cc4)cc3C2=O)cc1OC	none
COc1ccc(N=Cc2nc(-c3ccc(C)cc3)oc2O)c([N+](=O)[O-])c1	none
N#CC1=C(S)NC(=O)C([n+]2ccccc2)C1c1ccc(F)c(Br)c1 (stereo not given)	none
Nc1ccc(Nc2ccc([N+](=O)[O-])cc2S(=O)(=O)O)cc1	mHTT-CaM PPI inh 52
O=C(Nc1ccc([N+](=O)[O-])cc1Br)c1ccco1	none
Cc1cc(S(=O)(=O)N2CCC(c3nc(C(=O)N4CCCC4)c(C)o3)CC2)ccc1F	none
O=C1C(=Cc2ccccc2F)Oc2cc(O)ccc21	none
CCCCNC(=O)CCc1nc2ccccc2n(Cc2c(F)cccc2Cl)c1=O	none
Cc1ccc(S(=O)(=O)Nc2cccc(F)c2)cc1	none
COc1ccc(-c2csc(=Nc3ccccc3)n2CCO)cc1	none
CCSc1nnc2c(n1)OC(c1ccccn1)Nc1ccc(Br)cc1-2 (stereo not given)	none
CONC(=Nc1cc(C)ccc1C)c1nonc1N	none
COc1ccc(C(=O)Oc2ccc3c(=O)c(-c4ccc(OC)c(OC)c4)c(C)oc3c2)cc1OC	none
Cc1ccc(-n2c(=O)c3c4c(sc3n3c(C)nnc23)CN(Cc2ccccc2)CC4)cc1	none
COc1cc(C(=O)N2CCC(CC(=O)NCCN3CCCCC3)CC2)cc(OC)c1OC	none
O=C(NCc1ccc(F)cc1)C1CC(c2ccccc2F)=NO1 (stereo not given)	none
Cc1ccc(OCC(=O)Nc2ccccc2C(F)(F)F)c(C)c1	none
Cc1cc(F)ccc1NC(=O)CN1CCc2ccccc2C1C(=O)N1CCC(C)CC1 (stereo not given)	none
CC(C)NC(=O)c1ccc(OCC2CCCN2C(=O)c2ccco2)cc1 (stereo not given)	none
O=C1C(N2CCOCC2)=CC(=NS(=O)(=O)c2ccc(Cl)cc2)c2ccccc21	mHTT-CaM PPI inh 64.0
COc1ccc(Cl)cc1Nc1nc(-c2ccncc2)cs1	none
Cc1nc2c(C(=O)NCc3ccc(F)cc3)cnn2c(C)c1Cc1ccccc1	none
O=C(Nc1c2c(nn1-c1ccccc1)CSC2)c1ccco1	mHTT-CaM PPI inh 77
Cc1ccccc1C(=O)N1CC(C(=O)N2CCOCC2)C(c2ccccc2C)C1 (stereo not given)	none
CC1CCCN(C(=O)c2cc3c(n2C)CCN(Cc2ccc(F)cc2)C3)C1 (stereo not given)	mHTT-CaM PPI inh 58
O=C1c2ccccc2-c2onc3c(Br)cc(Br)c1c23	none
CCCCC1=NN(S(=O)(=O)c2ccc(C)cc2)C(O)(C(F)(F)F)C1 (stereo not given)	none
COc1ccc(C(=O)Nc2ccc(-c3nc4ccccc4s3)cc2)cc1[N+](=O)[O-]	none
Cc1nccn1-c1cc(NCCNC(=O)Nc2ccc(F)c(Cl)c2)ncn1	none
CCC1=NN(C(=O)c2cccc([N+](=O)[O-])c2)C(O)(c2ccc(Cl)cc2)C1 (stereo not given)	mHTT-CaM PPI inh 77.0
COc1ccc(NC(=O)c2cc(OC)c(OC)c(OC)c2)c([N+](=O)[O-])c1	none
O=C(CN1C(=O)/C(=C/c2ccc(Cl)cc2)Sc2ccccc21)NCCN1CCCC1	none
Cc1ccc(NC(=O)Cn2nc(N3CCCCCC3)c3ccccc3c2=O)cc1F	none
c1cnc(-c2n[nH]c(C3CCN(CC4CCCCC4)CC3)n2)cn1	none
O=C(Cc1ccc(F)cc1)N1CCc2[nH]cnc2C1c1ccncc1 (stereo not given)	none
COc1ccc(OC)c(NC(=O)c2cc(S(=O)(=O)NCc3ccccc3)ccc2F)c1	none
Cc1ccc2cc3cc(C(=O)Nc4cccc(C#N)c4)oc3nc2c1	none
Clc1ccccc1CSc1nc(NCc2ccco2)c2ccccc2n1	none
CCN1CCN(c2ncc3c(n2)CCN(Cc2ccc(Cl)c(F)c2)C3)CC1	mHTT-CaM PPI inh 63
COc1ccc(C2CC(=O)C3=C(C2)Nc2ccccc2NC3c2cc(C)ccc2C)cc1 (stereo not given)	mHTT-CaM PPI inh 62
CC(=O)c1cccc(NC(=O)c2cc3c(n2C)CCN(Cc2cccc(F)c2)C3)c1	mHTT-CaM PPI inh 59.6
CCCc1cc(=O)[nH]c(SCc2nc3ccccc3c(=O)[nH]2)n1	none
Cc1cccc(NC(=O)C(=O)NCCCc2ccccc2)n1	none
CC(C)c1ccc2oc(-c3cc(N)ccc3O)nc2c1	mHTT-CaM PPI inh 62
CC(NC(=O)CC1Sc2ccccc2NC1=O)C(C)(C)C (stereo not given)	none
O=c1[nH]c2ccc(S(=O)(=O)NCc3ccco3)cc2s1	none
COc1cc(CN2CCN(c3cccc(C)c3C)CC2)cc(OC)c1OC	none
COc1cccc(NC2=CC(=O)CC(c3ccccc3)C2)c1 (stereo not given)	none
COc1cc(OC)cc(C2=Cc3ccccc3C(CC(C)=O)N2c2ccc(-c3cncnc3)cc2)c1 (stereo not given)	mHTT-CaM PPI inh 50
CCOc1ccc(-c2cccc(NC(=O)c3ccc(F)cc3F)c2)nn1	none
COc1ccc(NC(=O)C(c2cc3c(cc2[N+](=O)[O-])OCO3)N(C)Cc2ccccc2)cc1 (stereo not given)	mHTT-CaM PPI inh 61
COc1ccc(-c2c(C)oc3cc(OC(=O)C(C)C)ccc3c2=O)cc1OC	mHTT-CaM PPI inh 84
Nc1nnnn1/N=C/c1cc(Br)ccc1O	mHTT-CaM PPI inh active (no result: Pf apPOL block)
